Pf growth 48h: P. falciparum growth inhibition at 48 hours (one generation); P. falciparum luciferase growth in erythrocytes, 48 h; Potency, µM (doses to about 28.7 µM), for the others: top-dose activity change, negative = inhibition, usual class: inhibitors; hit rate 5.9% among 310,000; AID 504832; note: potency is the fitted concentration of half-maximal effect; % is set by controls: 0 for no effect and ±100 for the full control effect
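Here the parasites carry a stable luciferase gene and grow inside erythrocytes in Albumax-based RPMI medium with compound for one erythrocytic cycle. Activity is scored as loss of luminescent signal.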
CHX counter: counter-screen hit for Shiga toxin inhibitors, cycloheximide. cell reporter, cycloheximide protein synthesis inhibition counterscreen. hit rate 12% among 300,000. max response, %; in the data active = max response mostly above about 13%, no sharp cut-off; inactive = mostly below about 14%; note: read at 38.3 µM for the half of the compounds with a filed dose; 0% is about no effect
Shiga inhibitor: Shiga toxin inhibition; Vero cells, Shiga toxin protein synthesis inhibition reporter; inhibition, % at 38.7 µM; hit rate 9.2% among 290,000; in the data active = inhibition mostly above about 28%, no sharp cut-off; inactive = mostly below about 43%; note: 0% is about no effect
Pf growth 96h: inhibits malaria parasite growth, 96 h; P. falciparum luciferase reporter growth, 96 h; Potency, µM (series often up to 28.7 µM), for the others: at the highest dose activity change, negative = inhibition, usual class: inhibitors; hit rate 6.9% among 320,000; AID 504834; note: potency is the fitted concentration of half-maximal effect; % is set by controls: 0 for no effect and ±100 for the full control effect
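Luminescence readout: decreased luciferase signal marks inhibited growth of reporter-expressing P. falciparum in infected red cells (2% hematocrit, 0.05% parasitemia final), exposed to compound two generations (96 h, 37 C, 5% CO2).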
Active calls of the source: *; i = inactive; ? = inconclusive; . = no result shown; [ ] = dose if it differs, or a comment. An excerpt weighted towards active compounds, which were near 21% of everything screened. Unless noted, calls come from the whole dose curve; as a rule, active = well fitted inhibition curve with a large enough effect; inconclusive = small, poorly fitted or top-dose-only effect, or another doubt; inactive = no such curve, though single readings can be large or run the other way.

SMILES | Pf growth 48h | CHX counter | Shiga inhibitor | Pf growth 96h
Cc1ccsc1/C=N/NC(=O)Cc1cccn1C | 25.9% | 21.3* | 50.2 | -8.0%
COc1ccc(C(=O)NC2CCCCCC2)cc1S(=O)(=O)Nc1ccc(Br)cc1 | ? | 17.9* | 56.4* | .
COC(=O)C(C(C)C)N1CC(=O)c2ccccc2S1(=O)=O (stereo not drawn) | . | -1.6 | -3.3 | .
Cn1c(CCn2ccccc2=O)nc2cc(NC(=O)COc3ccccc3)ccc21 | -1.0% | 29.4* | 17.6 | 10.4µM*
COC(=O)c1ccc(NC(=O)c2ccc3nc(C)sc3c2)cc1 | 30.9% | 77.0* | . | -27.4%
CCOC(=O)C1=NN(c2ccc(Cl)cc2)C(=O)C1 | 62.6% | 57.0* | 121.1* | 3.4%
C=CCN(C(=O)c1csnn1)C(C(=O)NC1CCCC1)c1ccccc1 (stereo not drawn) | 3.1% | -3.1 | -12.5 | ?
Cc1ccc([N+](=O)[O-])cc1/C=N/Nc1nnnn1-c1ccccc1 | . | -1.7 | -3.5 | -8.2%
C=CCn1c(=O)c2ccccc2n2c(SCc3nc4ccccc4s3)nnc12 | 139.8% | 44.8* | 131.4* | .
COC(=O)C1=C(C)N(Cc2ccccc2)C(=NCc2ccc(OC)cc2)N[C@H]1c1cccc(F)c1 | ? | -2.6 | -7.6 | ?
O=C(CCNC(=O)c1ccc(Br)cc1)Nc1nccs1 | 0.4% | 18.6* | 21.9 | -0.8%
Cc1cc(-c2ccco2)n2c(nc3ccccc32)c1C#N | 11.7µM* | -5.2 | -21.9 | 68.7%
C[C@]1(CC/C(=C/CO)CO)[C@H](CO)CC[C@@]23COC(=O)C2=CCC[C@@H]31 | -11.0% | . | . | 1.1%
COc1ccc(C2NC(c3ccc(OC)cc3)C(C)C(=O)C2C)cc1 (stereo not drawn) | ? | 0.9 | -11.3 | -32.7%
Cc1nonc1C1CCCN1Cc1nc(-c2ccccc2Cl)oc1C (stereo not drawn) | ? | -2.4 | -3.8 | 99.5%
CCOc1ccc(NC(=O)CSc2ncn[nH]2)c([N+](=O)[O-])c1 | 7.1% | -2.9 | -4.6 | 35.5%
Cc1ccc(S(=O)(=O)NCC(C)NC(=O)CN2CCOCC2)cc1 (stereo not drawn) | 4.0% | -1.5 | -8.5 | 16.9%
COc1cc2c(cc1OC)CN(C(=O)c1cccc(S(=O)(=O)N3CCc4ccccc43)c1)CC2 | 10.4µM* | . | . | 11.7µM*
Cc1nc([N+](=O)[O-])cn1Cc1cccc([N+](=O)[O-])c1 | 8.0% | 5.8 | -5.9 | 56.0%
O=C(NCc1n[nH]c(=S)n1-c1cccc(Cl)c1)c1ccc(S(=O)(=O)N2CCCCC2)cc1 | -26.0% | -3.1 | -2.4 | 7.1%
Cc1nnc(NC(=O)c2ccccc2-c2ccccc2C(=O)O)s1 | 5.1% | -1.3 | 2.0 | 15.7%
CC1CCCN(CCOc2ccc3ccccc3c2Br)C1 (stereo not drawn) | ? | 14.5 | 43.0* | ?
O=C(CCC1CCCN(C(=O)c2cncs2)C1)NCc1ccc(F)c(F)c1 (stereo not drawn) | 46.0% | 21.0 | -9.1 | 8.28µM*
Cc1cc(=O)[nH]c(N/N=C/c2ccc(F)cc2)n1 | 40.1% | 12.5* | 8.8 | -53.1%
CCCCCCN(C(=O)CCCCCN1C(=O)NC(c2ccc(-c3ccccc3)cc2)C(C(=O)OCc2ccccc2)=C1C)C(C)C(=O)NCCCC (stereo not drawn) | ? | -2.3 | 8.8 | 4.65µM*
SMILES | Pf growth 48h | CHX counter | Shiga inhibitor | Pf growth 96h
COc1ccc2c(c1OC)C(=O)OC2Nc1nc(-c2ccc(-c3ccccc3)cc2)cs1 (stereo not drawn) | 425.0% | 80.2* | 120.7* | i
N/C(=N\OC(=O)Cc1ccccc1)c1cccnc1 | 4.9% | 20.6* | 36.6 | 75.2%
CC(C)COC(=S)Nc1ccccc1 | . | 32.0* | 17.1 | -25.7%
CN1CCN(CC#Cc2ccccc2)CC1CCO (stereo not drawn) | 1.5% | -1.5 | -2.0 | 4.15µM*
N#CC(c1nc2ccccc2nc1OCCO)S(=O)(=O)c1ccccc1 (stereo not drawn) | 1.1% | 0.3 | 15.2 | 10.4%
O=C(CC1N=C(Cc2ccccc2)NNC1=O)N/N=C/c1ccc([N+](=O)[O-])cc1 (stereo not drawn) | -4.1% | 8.1 | 28.0 | 25.0%
Cc1nn(S(=O)(=O)c2ccc(Br)cc2)c(C)c1S(=O)(=O)N1CCOCC1 | 14.3% | 6.6 | -5.5 | 32.5%
COc1ccc(-c2nc(NC3=NCCCCC3)sc2C)cc1 | 7.5% | 8.2 | 14.0 | 2.6%
COc1ccccc1-c1c(C(F)(F)F)oc2cc(OS(C)(=O)=O)ccc2c1=O | 39.2% | 24.6* | 39.1 | i
Cc1cc(Cl)c(OCCOCCN2CCC(C)CC2)c(Br)c1 | ? | -6.6 | -6.4 | 11.7µM*
C=CCN(CC=C)C(=S)NC(=O)c1ccc(C)c(Br)c1 | ? | 11.2 | 18.7 | ?
COC(=O)c1c(NC(=O)CCCOc2ccc(C)cc2)sc2c1C(C(=O)OC)CC2 (stereo not drawn) | . | 14.8 | -4.2 | .
COc1ccc(C(=O)COC(=O)Cc2c[nH]c3ccccc23)c(OC)c1 | -16.1% | . | . | 0.3%
Cc1cc(Nc2cccc(F)c2)nc(NCc2ccccc2)n1 | 0.37µM* | -2.2 | -6.3 | ?
Cc1ccc(NC(=O)c2ccco2)c([N+](=O)[O-])c1 | i | 40.6* | 107.4* | ?
COc1ccccc1N(CC(=O)NCCSCc1ccccc1Cl)S(C)(=O)=O | 22.5%[0.00184 µM] | -3.1 | -3.1 | 1.6%
Cc1ccc(N/C(CSC(N)=O)=N\S(=O)(=O)c2ccc(C)cc2)cc1 | . | -2.4 | -6.6 | .
Cc1ccc(C(=O)CSc2nnc(-c3ccco3)n2C)cc1 | -9.0% | 35.2* | 51.6* | -23.5%
Cc1ccc(N2CC(C)Cn3c2nc2c3c(=O)n(CC(=O)OCc3ccccc3)c(=O)n2C)cc1C (stereo not drawn) | ? | -1.8 | -4.3 | 10.4µM*
CCOc1ccc(C(=O)/C=C/c2cc(OC)c(OC)c(OC)c2)cc1 | ? | 5.0 | 21.1 | -4.2%
COc1ccccc1-c1c(C(F)(F)F)oc2cc(OCC(=O)Nc3ccccc3C(F)(F)F)ccc2c1=O | ? | -3.3 | -5.7 | 5.22µM*
Cc1ccc(CN(C)C(=O)C2CCC(=O)N(C3CCCCCC3)C2)cc1 (stereo not drawn) | -28.8% | 5.2 | -12.3 | -21.6%
CC(C)CC(=O)Nc1nnc(CCc2ccccc2)s1 | 35.3% | 10.4 | 2.8 | -0.6%
CCn1c2ccccc2c2cc(CN3CCN(S(=O)(=O)Cc4ccccc4)CC3)ccc21 | ? | -1.4 | -15.3 | 17.5%
Cc1ccc(-n2nc3c(=O)n(CC(=O)NCCc4ccco4)nc(C)c3c2C)cc1 | 25.1% | 17.2 | -14.9 | 8.28µM*
SMILES | Pf growth 48h | CHX counter | Shiga inhibitor | Pf growth 96h
CC(Oc1ccccc1)c1ccnc(N)n1 (stereo not drawn) | 22.3% | 21.9* | 22.4 | 34.0%
CCCCn1c(NCCN(C)C)nc2c1c(=O)[nH]c(=O)n2C | 24.4% | 8.3 | 16.7 | 4.65µM*
CCn1c(COc2ccccc2C)nnc1SCC(=O)N1CCCCC1 | ? | -0.6 | -19.3 | 7.38µM*
COc1ccc(C(=O)Cn2nc(CNc3ccc(Br)cc3)[n+]3c2CCCCC3)cc1 | 1.04µM* | -2.6 | -8.4 | 1.85µM*
COc1ccc(C(=O)Nc2nc3c(s2)CCCC3)cc1S(=O)(=O)N1CCCc2ccccc21 | 13.1µM* | 8.9 | 40.8 | 10.4µM*
CCCCn1c(=O)[nH]c(=O)c2c1nc(-c1ccc(OCCC)c(OCC)c1)n2CCOC | 9.28µM* | 0.7 | -7.0 | ?
CCOC(=O)c1c(CN(CC)CC)oc2ccc(OC)cc12 | ? | -1.0 | -0.6 | 14.7µM*

Screens: PubChem BioAssay, National Center for Advancing Translational Sciences (NCATS)
